# Hits are enriched below; roughly 10% of the tested compounds scored in any of these assays.
# G9a inh: G9a (human) methyltransferase inhibition. G9a H3K9 monomethylation, AlphaScreen, 2 h. Potency, µM (doses to about 102 µM), inactives show at the top dose activity, negative = inhibition, hits mostly inhibitors. 350,000 tested, 8.8% active; note: % is set by controls: 0 for no effect and ±100 for the full control effect; nearly all actives have a fitted effect of over 75% in size
#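 Compounds were preincubated with 20 nM G9a for 15 min, after which biotinylated H3K9 peptide (500 nM) and SAM (20 uM) started a 2 h room-temperature reaction. Monomethylated product was quantified by antibody-based AlphaScreen chemiluminescence.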
# JMJD2A Tudor inh: JMJD2A Tudor domain (human) inhibition; AlphaScreen JMJD2A-Tudor / H3K4me3 peptide binding; AID 504339; Potency, µM (top dose mostly 114 µM), for the others: at the highest dose activity change, negative = inhibition, most hits filed as inhibitors; O75164; 390,000 tested, 4.4% active; note: % is set by controls: 0 for no effect and ±100 for the full control effect; nearly all actives have a fitted effect of over 50% in size
# L3MBTL1 block: inhibitors of human L3MBTL1; Q9Y468; AlphaScreen L3MBTL1–H3K9me1 peptide binding; Potency, µM (series often up to 57.1 µM), for inactives: at the highest dose activity, negative = inhibition, hits mostly inhibitors; 230,000 tested, 0.66% active; note: % is set by controls: 0 for no effect and ±100 for the full control effect; nearly all actives have a fitted effect of over 60% in size
#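 L3MBTL1 50 nM + b-AHA-H3(1-15)K9me1 75 nM, 30 min RT; compound added, 30 min RT; streptavidin donor/Ni-chelate acceptor beads 10 ug/mL each final, 30 min RT dark; AlphaScreen read.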
# HP1b chromo inh: blocks HP1-beta chromodomain binding to methylated histone tails; P83916; AlphaScreen HP1-beta / biotin-H3K9me3 peptide binding; Potency, µM (top dose mostly 114 µM), inactives show top-dose activity change, negative = inhibition, usual class: inhibitors; 390,000 tested, 0.56% active; AID 540317; note: nearly all actives have a fitted effect of over 70% in size
#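 Compound inhibition of the preformed complex between 50 nM HP1-beta and 50 nM biotinylated H3K9me3 peptide was read by AlphaScreen. Buffer was PBS pH 7.4 with 0.01% Tween-20. Incubations ran 30 min at room temperature, with 10 ug/mL donor/acceptor beads.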
# BAZ2B inh: inhibitors of human BAZ2B bromodomain; 360,000 tested, 4.4% active; Potency, µM (highest dose often 114 µM), for the others: at the highest dose activity change, negative = inhibition, usual class: inhibitors; AlphaScreen BAZ2B-H3K14Ac peptide displacement; note: % is set by controls: 0 for no effect and ±100 for the full control effect; nearly all actives have a fitted effect of over 60% in size
#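 BAZ2B 50 nM plus b-H3(5-23)K14Ac 50 nM, PBS pH 7.4/0.01% Tween-20, 30 min RT; compound added (max 110 uM), 30 min RT; streptavidin donor/Ni-chelate acceptor beads 10 ug/mL final, 20 min dark; AlphaScreen read.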
# GLS inh: glutaminase GLS (human) inhibition | O94925 | GLS enzymatic activity, qHTS titration | Potency, µM (highest dose often 45.5 µM), without a hit: at the top dose activity change, negative = inhibition, most hits filed as inhibitors | 410,000 tested, 0.21% active | AID 624170; note: % is set by controls: 0 for no effect and ±100 for the full control effect
# Target sequence (O94925 whole entry, looked up): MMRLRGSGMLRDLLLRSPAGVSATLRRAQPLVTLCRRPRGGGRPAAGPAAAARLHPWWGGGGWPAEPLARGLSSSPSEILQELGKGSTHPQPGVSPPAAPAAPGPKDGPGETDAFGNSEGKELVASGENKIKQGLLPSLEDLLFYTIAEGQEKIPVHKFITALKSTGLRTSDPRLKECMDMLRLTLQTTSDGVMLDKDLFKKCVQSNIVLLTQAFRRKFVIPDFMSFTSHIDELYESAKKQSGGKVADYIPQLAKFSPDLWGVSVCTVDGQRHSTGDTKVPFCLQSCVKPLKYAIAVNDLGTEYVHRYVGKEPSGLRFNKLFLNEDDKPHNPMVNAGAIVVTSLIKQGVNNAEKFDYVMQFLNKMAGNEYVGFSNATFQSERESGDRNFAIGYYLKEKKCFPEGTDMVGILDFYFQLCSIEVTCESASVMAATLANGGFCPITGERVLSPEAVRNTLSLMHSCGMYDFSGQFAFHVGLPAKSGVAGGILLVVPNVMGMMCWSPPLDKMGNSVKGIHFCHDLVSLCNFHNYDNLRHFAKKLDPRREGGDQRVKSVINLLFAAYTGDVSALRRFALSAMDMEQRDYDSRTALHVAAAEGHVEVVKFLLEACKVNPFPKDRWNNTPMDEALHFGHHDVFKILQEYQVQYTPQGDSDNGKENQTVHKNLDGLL
#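 Assay buffer: 45 mM KH2PO4 pH 8.2, 0.02% Tween-20. hKGA acts on L-glutamine (1 mM solution added); product glutamate is reported by an oxidase/peroxidase Amplex Red coupling, with fluorescence taken at baseline and 30 min.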
# Numbers without * were called inactive; ? = inconclusive; . = no result shown; [ ] = dose if it differs, or a comment. Calls come from the whole dose curve; as a rule, active = well fitted curve in the direction sought with a large enough effect; inconclusive = small, poorly fitted or top-dose-only effect, or another doubt; inactive = no such curve, though single readings can be large; an effect the other way counts as inactive or inconclusive. Potency is the fitted concentration of half-maximal effect.
SMILES,G9a inh,JMJD2A Tudor inh,L3MBTL1 block,HP1b chromo inh,BAZ2B inh,GLS inh
CCCCOc1cccc(C(=O)N(Cc2ccccc2)C2CCS(=O)(=O)C2)c1 (stereo not given),6%,-19%,.,7%,-2%,-1%
O=C(O)c1ccc(NC2=C(Cl)C(=O)c3ccccc3C2=O)cc1,?,?,?,-14%,50µM*,9%
COc1ccc(-c2n[nH]c3c2cnc2ccc(F)cc23)cc1,36%[59 µM],0%,.,49%,-14%,2%
CCOc1ccc(CNc2nc3nc(C)c(Cc4ccccc4)c(=O)n3[nH]2)cc1,?,?,.,16%,-4%,1%
Brc1csc(CN2CCc3nc(Nc4ccccc4)ncc3C2)c1,-10%[12.7 µM],-20%,.,46%,?,3%
COc1ccc(-c2nc(C#N)c(NCCc3ccccc3)o2)cc1OC,?,?,.,-31%,45µM*,-7%
C=CCOC(=O)Nc1ccc(Cl)cc1NC(=O)OCC=C,-25%[12.7 µM],5%,.,44%,1%,2%
CCc1cccc(C)c1NC(=O)c1cc(S(=O)(=O)N(Cc2ccc(C(=O)OC)cc2)Cc2ccc(OC)c(OC)c2)ccc1F,7%[59 µM],-6%,.,30%,-1%,0%
O=C(c1ccco1)N1CCC2(CC1)CN(c1ccccc1)C2,23%[12.7 µM],.,.,.,.,.
NC(=O)CSc1nc2scc(-c3ccco3)c2c(=O)n1-c1ccccc1,?,45µM*,.,?,?,-10%
Cc1ccccc1N/C(=C(/C(Cl)=C(Cl)Cl)[N+](=O)[O-])n1nnc2ccccc21,10µM*,?,.,-5%,50µM*,15%
CC(OCC(O)CNCC1COc2ccccc2O1)c1ccc(Cl)cc1 (stereo not given),10µM*,2.2µM*,22%,?,79µM*,-12%
Cc1[nH]c2ccc(C(=O)OC(C)C(=O)N(C)C3CCCCC3)cc2c1C (stereo not given),45µM*,?,-25%,?,56µM*,-2%
CCC(c1nnnn1Cc1ccc(OC)cc1)N1CCN(c2ccc(OC)cc2)CC1 (stereo not given),.,?,-20%,?,35µM*,?
O=C1CCC(=O)N1OCCCOc1ccc(Br)cc1Cl,-13%[59 µM],10%,4%,69%,0%,-1%
O=C1c2ccccc2NC(c2ccc(O)c(O)c2)N1c1ccccc1Cl (stereo not given),45µM*,-18%,.,-5%,40µM*,-14%
CCOc1cc(C2c3c(oc4ccccc4c3=O)C(=O)N2Cc2ccc3c(c2)OCO3)ccc1O (stereo not given),4%[59 µM],-9%,.,27%,3%,-11%
CC(C)c1ccc(NC(=O)CCn2c(=O)c3cccn3c3ccccc32)cc1,-24%[59 µM],-11%,.,23%,-20%,1%
Cc1ccc(C)c(CN2C(=O)N(c3cc(Cl)ccc3C)S(=O)(=O)c3ccccc32)c1,1%[59 µM],-3%,.,41%,1%,1%
COc1ccccc1CNC(=O)C1CCC(CNS(=O)(=O)c2ccc3c(c2)CCCC(=O)N3)CC1 (stereo not given),-4%[59 µM],4%,.,15%,2%,-1%
CC(C)(C)OC(=O)N1CCC(c2c(C(=O)NC3CCCCC3)cnn2-c2cccc(Cl)c2)CC1,-11%[59 µM],-32%,.,-7%,5%[57.1 µM],-12%
COc1ccc(-c2cc(-c3ccccc3)nc(SCC(=O)Nc3ccccc3C)c2C#N)cc1,13µM*,-11%,.,-12%,-14%,0%
FC(F)(F)c1cnc(Nc2ccc(N3CCOCC3)cc2)c(Cl)c1,22µM*,?,-24%,?,35µM*,-6%
O=C(Cn1nc2ccccc2n1)N/N=C/c1cc(Cl)cc([N+](=O)[O-])c1O,40µM*,50µM*,-5%,-19%,20µM*,0%
Fc1ccc2c(c1)-c1c(cnc3cc(-c4ccc(Cl)cc4)nn13)CO2,1%[59 µM],-4%,.,23%,-2%,5%
SMILES,G9a inh,JMJD2A Tudor inh,L3MBTL1 block,HP1b chromo inh,BAZ2B inh,GLS inh
Cc1ccc(C)c(-n2nnc(-c3nc(-c4ccccc4C)no3)c2C)c1,13%[59 µM],29%,.,85%,25%,3%
N#Cc1c(Cl)nsc1NN,7.1µM*,50µM*,?,45µM*,14µM*,-28%
COc1cccc(C(=O)N2CC(=O)Nc3ccc(C)cc3C2c2ccc(F)cc2)c1OC (stereo not given),?,-25%,.,13%,-4%,-5%
Cc1nc2cnc(N(C)C)nc2n(C)c1=O,3%[12.7 µM],.,.,.,.,.
Cc1ccc(Cl)cc1N1CCN(C(c2ccc(F)cc2)c2nnc(-c3ccccc3)o2)CC1 (stereo not given),?,?,.,12%,-19%,-2%
COc1cccc(C2Nc3ccc4ccccc4c3C3=C2C(=O)CC(C)(C)C3)c1OCC(=O)O (stereo not given),-5%,15%,1%,48%,-33%,13µM*
CC(=O)Nc1ccc(N2CCN(C(=O)c3cccs3)CC2)cc1,8%,-7%,4%,26%,9%,74%
CCOC(=O)COn1c(=O)c(-c2ccco2)[n+]([O-])c2ccccc21,10µM*,-22%,?,9%,?,6%
COc1cccc(NC(=O)CSc2nn3c(=O)c(C)nnc3s2)c1,83%,?,.,71%,6%,3%
Nc1ncc(S(=O)(=O)NCc2cccc(Cl)c2)cn1,6%[59 µM],17%,.,29%[57 µM],5%,8%
Cc1ccc(N2C(S)=C(C#N)C(=O)NC2c2ccco2)cc1 (stereo not given),28µM*,-21%,18%,20%,-17%,-14%
Cc1cccc(NS(=O)(=O)c2ccc3[nH]c4c(c3c2)CCCCCC4)c1,16µM*,?,.,8%[57 µM],-29%,-6%
COc1ccc(-n2c3c(cc(-c4nc(-c5ccc(Cl)cc5)cs4)c2=O)C(=O)CC(C)(C)C3)cc1Cl,8.9µM*,-10%,.,29%,-36%,1%
Cc1ccc(C)c(Oc2cc(NN3CCCCC3)c([N+](=O)[O-])cc2[N+](=O)[O-])c1,7.9µM*,?,3%,-12%,?,13%
O=C(N1CCc2ccc(S(=O)(=O)N3CCN(S(=O)(=O)c4ccc5c(c4)OCCO5)CC3)cc2C1)C(F)(F)F,.,-4%,.,.,.,.
Cc1ccc(-c2nnc3ccccc3c2C(=O)Nc2ccc(C)c(F)c2)cc1,4%[59 µM],-18%,.,23%,-2%,8%
Cc1onc(-c2c(F)cccc2Cl)c1C(=O)NCc1ccccc1,20%,-9%,-3%,19%,-7%,-2%
CCCn1c2ccc(C)cc2c2nnc(SCCN3CCCCC3)nc21,8.9µM*,-22%,.,38%,-3%,1%
CC(C)Oc1ccc(OCCn2c(S(=O)(=O)O)nc3c(N)ncnc32)cc1,?,-17%,.,24%,-7%,1%
Cc1ccc(NC(=O)CCS(=O)(=O)c2cccc3nsnc23)c(C)c1,3%[59 µM],-8%,.,35%,2%,6%
COc1ccc(C2CC(=O)N3CN(Cc4ccco4)CSC3=C2C#N)cc1 (stereo not given),0.89µM*,7.1µM*,-6%,?,?,?

# Screens from PubChem.
